Rows were chosen to be rich in hits. Some 9.2% of all compounds tested hit in one or more screens of this group.
SMN2 splice up – SMN2 splice variant enhancement | Potency, µM (doses to about 46.1 µM), most hits filed as activators | AID 1458 | 210,000 tested, 2.8% active | HEK293 SMN2-luciferase splicing reporter, luminescence, 30-36 h; note: nearly all actives have a fitted effect of over 55% in size
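HEK293 cells carry an SMN2 minigene-luciferase reporter in which exon 7 inclusion puts luciferase in frame. Cells were seeded at 2000 cells/well, attached for 10-12 hours, then exposed to compounds for 30-36 hours at 37C before ONE-Glo luminescence.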
Rab9 promoter act – activates the Rab9 promoter. Huh7 Rab9 promoter-luciferase reporter, luminescence, 24 h. Potency, µM (series often up to 9.22 µM), most hits filed as activators. 320,000 tested, 2.8% active; note: nearly all actives have a fitted effect of over 60% in size
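Huh7 reporter line, Rab9 promoter upstream of luciferase. Compound exposure 24 h at 37 °C in reduced-serum medium with 10% FBS. Read-out: luminescence.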
FLuc counter – inhibits or activates purified firefly luciferase, miR-21 counter-screen; Potency, µM (doses to about 57.5 µM), most hits filed as inhibitors; purified FLuc, Km substrates, luminescence inhibition; 360,000 tested, 6.9% active; note: nearly all actives have a fitted effect of over 55% in size
Target sequence (P08659 whole entry, looked up): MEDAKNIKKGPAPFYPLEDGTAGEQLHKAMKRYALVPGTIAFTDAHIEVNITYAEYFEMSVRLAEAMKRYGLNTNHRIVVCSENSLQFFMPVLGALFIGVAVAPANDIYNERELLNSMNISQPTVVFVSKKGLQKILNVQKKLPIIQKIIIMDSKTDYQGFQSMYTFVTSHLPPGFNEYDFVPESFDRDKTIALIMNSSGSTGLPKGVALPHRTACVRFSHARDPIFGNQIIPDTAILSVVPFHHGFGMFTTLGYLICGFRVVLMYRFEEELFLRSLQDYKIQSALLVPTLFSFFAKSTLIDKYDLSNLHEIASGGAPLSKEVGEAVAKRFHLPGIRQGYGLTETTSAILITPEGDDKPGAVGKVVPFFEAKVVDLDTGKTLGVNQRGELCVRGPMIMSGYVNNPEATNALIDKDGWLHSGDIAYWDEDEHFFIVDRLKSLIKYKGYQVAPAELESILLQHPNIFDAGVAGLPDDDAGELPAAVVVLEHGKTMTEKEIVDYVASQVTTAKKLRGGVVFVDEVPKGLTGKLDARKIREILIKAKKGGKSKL
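Biochemical qHTS of compounds, final roughly 60 µM downward over six points, against 10 nM purified firefly luciferase using Km concentrations of substrates (10 uM D-luciferin, 10 uM ATP) in Tris acetate pH 7.5 buffer; luminescence output.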
NPC1 prom act – activates the NPC1 promoter; AID 485313; Potency, µM (series often up to 9.22 µM), hits mostly activators; Huh7 NPC1 promoter luciferase reporter, 24 h; 320,000 tested, 2.4% active; note: nearly all actives have a fitted effect of over 60% in size
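Luminescence from an NPC1 promoter-driven luciferase reporter in stably transfected Huh7 cells was measured after 24 h compound treatment at 37 °C, followed by 10 min ambient incubation with luciferase detection reagent.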
ELG1 genotox – genotoxicity induction in ELG1-luciferase HEK293T cells; 330,000 tested, 1.3% active; HEK293T ELG1-luciferase reporter, luminescence, 16 h; Potency, µM (highest dose often 46 µM), actives largely listed as activators; note: nearly all actives have a fitted effect of over 60% in size
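ELG1-luciferase HEK293T cells, 2,000/well; compound pinned in; 16 hr, 37 °C, 5% CO2; ONE-Glo, 30 min RT; luminescence on CCD imager.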
ELG1 repair inh – blocks ELG1-dependent DNA repair in HEK293T cells; Potency, µM (top dose mostly 46.1 µM), actives largely listed as inhibitors; 330,000 tested, 2.3% active; HEK293T ELG1-luciferase reporter, luminescence, 16 h; DNA damage induced by 5-fluorouridine; note: nearly all actives have a fitted effect of over 55% in size
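Cells (2,000 per well) received 5-fluorouridine plus test compound or DMSO and were incubated 16 hr at 37 °C, 5% CO2. Luciferase activity was read by luminescence 30 min after ONE-Glo addition; signal suppression marked inhibition of damage-induced ELG1 function.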
Of the large screens only hits and unclear results are named; the others gave an inactive call. Calls come from the whole dose curve; as a rule, active = well fitted curve in the direction sought with a large enough effect; inconclusive = small, poorly fitted or top-dose-only effect, or another doubt; inactive = no such curve, though single readings can be large; an effect the other way counts as inactive or inconclusive.

CCN(CCS(=O)(=O)c1ccc(Cl)cc1)C(=O)Nc1ccccc1	none (no result: SMN2 splice up)
CCOc1ccccc1Nc1nnc(SCC(=O)Nc2cccc(S(=O)(=O)NC3=NCCCCC3)c2)s1	ELG1 repair inh 18µM
Cc1ccc2nc(-c3ccc(NC(=S)NC(=O)CC(C)C)cc3)sc2c1	Rab9 promoter act 1.12µM, FLuc counter 23.9µM, NPC1 prom act 0.562µM, ELG1 genotox 9.2µM, ELG1 repair inh inconclusive
C/C(=N/NC(=O)CNc1ccc(Cl)cc1C)c1ccc(C)cc1	none
CCN(CC)C(=O)CS(=O)(=O)CC(=O)Nc1cc(OCCOC)c(Cl)cc1Cl	none (no result: SMN2 splice up)
CC(C)(C)n1ncc2c(=O)n(Cc3c(F)ccc(Cl)c3Cl)cnc21	FLuc counter 13.5µM (no result: SMN2 splice up, Rab9 promoter act, NPC1 prom act, ELG1 genotox, ELG1 repair inh)
CCC(C(=O)N1CCOCC1)n1c2ccccc2c2nc(=O)cc(C)n21 (stereo not given)	none (no result: SMN2 splice up)
CCCc1ccc2oc(C(=O)N(C)Cc3cnccn3)c(C)c2c1	none (no result: SMN2 splice up)
Nc1ncnc(NCc2ccccc2)c1[N+](=O)[O-]	ELG1 repair inh 10µM
Cc1nnc(N/N=C/C(C)c2ccccc2)[nH]c1=O (stereo not given)	none (no result: SMN2 splice up)
COCCNC(=O)c1cc2sccc2n1C	none (no result: SMN2 splice up)
Cc1cccc(-n2nnc(C(=O)Nc3ccc(F)cc3)c2N)c1	SMN2 splice up 10µM, Rab9 promoter act 2.8µM, FLuc counter 6µM, NPC1 prom act 1.6µM, ELG1 repair inh inconclusive
S=C(Nc1ccc2nsnc2c1)NC1CCCCC1	SMN2 splice up inconclusive, FLuc counter 21µM, ELG1 repair inh inconclusive
Cc1ccc(OCCCCN2CCCC(C)C2)c([N+](=O)[O-])c1 (stereo not given)	none
Cc1oc(/N=C/c2ccc(O)cc2O)c(C#N)c1C	FLuc counter 17µM
CCOC(=O)C1=C(c2ccccc2)c2ccc(OC)cc2N(S(=O)(=O)C(F)(F)F)C1C(=O)OCC (stereo not given)	ELG1 repair inh 15µM (no result: SMN2 splice up, Rab9 promoter act, FLuc counter, NPC1 prom act)
CC1CC1C(=O)OCc1cc(=O)n2cc(Br)ccc2n1 (stereo not given)	Rab9 promoter act 3.5µM, FLuc counter 9.5µM, NPC1 prom act 2.5µM, ELG1 genotox inconclusive, ELG1 repair inh inconclusive
Cc1nnc(SCc2ccccc2)[nH]c1=O	FLuc counter inconclusive (no result: SMN2 splice up)
CC(NC(=O)c1ccccc1NC(=O)c1ccco1)C(=O)O (stereo not given)	SMN2 splice up 0.32µM, Rab9 promoter act 0.32µM, FLuc counter 21µM, NPC1 prom act 0.56µM, ELG1 genotox inconclusive, ELG1 repair inh inconclusive
COc1cccc(CN(C)CC(=O)Nc2sc3c(c2C#N)CCC3)c1OC	ELG1 repair inh 11.6µM
O=C(Nc1ccc(-c2cn3ccccc3n2)cc1)c1ccc(Cl)cc1	SMN2 splice up inconclusive, NPC1 prom act inconclusive
O=C(Nc1cccc(O)c1)c1c(O)c2ccccc2[nH]c1=O	Rab9 promoter act inconclusive, FLuc counter 3.8µM, NPC1 prom act inconclusive, ELG1 genotox inconclusive, ELG1 repair inh inconclusive (no result: SMN2 splice up)
COCCn1c(=O)[nH]c2cc(C(=O)NCCN3CCN(c4cccc(Cl)c4)CC3)ccc2c1=O	ELG1 repair inh 20.6µM
CCOC(=O)CNC(=O)CSc1nc(-c2ccccc2)ns1	FLuc counter inconclusive
O=C(Nc1ccc(-c2cn3ccccc3n2)cc1)c1ccco1	SMN2 splice up 11µM, Rab9 promoter act 3.2µM, FLuc counter 2.4µM, NPC1 prom act 2.8µM, ELG1 genotox inconclusive, ELG1 repair inh inconclusive
COC1=C(Nc2ccc(O)cc2)C(=O)c2ccccc2C1=O	FLuc counter inconclusive
Cn1c(N)c(C(=O)/C=C/c2ccccc2)c(=O)[nH]c1=O	Rab9 promoter act inconclusive, FLuc counter 17µM, NPC1 prom act inconclusive, ELG1 genotox inconclusive, ELG1 repair inh inconclusive (no result: SMN2 splice up)
O=C(/C=C/c1ccc2c(c1)OCO2)Nc1nc(-c2ccccc2)cs1	FLuc counter 3.01µM, ELG1 repair inh 18.4µM
Cc1ccc(OCCC(=O)OCC(=O)NC(=O)c2ccccc2)cc1	none (no result: SMN2 splice up)
Cc1c(C(=O)Nc2ccccc2Br)oc2ccc(S(=O)(=O)N3CCOCC3)cc12	none (no result: SMN2 splice up, Rab9 promoter act, NPC1 prom act, ELG1 genotox, ELG1 repair inh)
COc1ccc(/C=C/c2ccc3cccc(O)c3n2)cc1Br	FLuc counter 6.01µM, NPC1 prom act inconclusive, ELG1 genotox inconclusive, ELG1 repair inh inconclusive (no result: SMN2 splice up)
O=[N+]([O-])c1ccccc1N/N=C\c1ccccc1Cl	SMN2 splice up 7.9µM, Rab9 promoter act 2.8µM, FLuc counter 0.67µM, NPC1 prom act inconclusive, ELG1 genotox inconclusive, ELG1 repair inh inconclusive
